# Screening results (PubChem)
# Giardia killer: Small Molecules that selectively kill Giardia lamblia: qHTS; activity change, % at 7.66 µM, hits read low; Giardia lamblia trophozoite viability; hit rate 0.15% among 340,000; in the data active = activity change below about -80%; inconclusive = between about -30% and that limit;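 note: parasites exposed to compound for two days anaerobically before the ATP read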
#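 Giardia trophozoites, 100 cells per well, were exposed to compounds for 48 hrs at 37 deg C under anaerobic conditions; viability was then read as ATP content by bioluminescence after 15-30 min at room temperature.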
# TDP1 cell noCPT: qHTS for Inhibitors of human tyrosyl-DNA phosphodiesterase 1 (TDP1): qHTS in cells in absence of CPT; hit rate 15% among 420,000; Potency, µM (highest dose often 46.2 µM), without a hit: at the highest dose activity change, negative = growth inhibition, most hits filed as inhibitors; DT40 Tdp1-/- hTDP1 cells, no CPT, ATP luminescence, 48 h; note: potency is the fitted concentration of half-maximal effect; nearly all actives have a fitted effect of over 55% in size
#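 Compound effects on proliferation are scored in DT40 Tdp1-/-;hTDP1 cells in the absence of CPT. ATP levels (CellTiter-Glo luminescence) are recorded after a ≥48 hr, 37 °C incubation.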
# IL1B secr inh: qHTS for Inhibitors of Inflammasome Signaling: IL-1-beta AlphaLISA Primary Screen. activity change, % at 57.5 µM. hit rate 4.7% among 360,000. THP-1 LPS/ATP IL-1B secretion, AlphaLISA, 16 h; hits give low values; in the data active = activity change below about -50%; inconclusive = mostly about -30% to -49%
#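 Secreted IL-1B measured by AlphaLISA bead assay after 16 h compound exposure of THP-1 cells; compounds (final up to 57.5 uM) added 1 h before LPS (250 ng/mL) and ATP (1.25 mM) stimulation; lower signal means less secretion.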
# DT40 TDP1 CPT: qHTS for Inhibitors of human tyrosyl-DNA phosphodiesterase 1 (TDP1): qHTS in cells in presence of CPT; hit rate 12% among 420,000; chicken DT40 Tdp1-/-;hTDP1 cells + 20 nM CPT, ATP luminescence, 48 h; AID 686979, 2013; Potency, µM (top dose mostly 46.2 µM), for the others: top-dose activity change, negative = growth inhibition, actives largely listed as inhibitors; note: potency is the fitted concentration of half-maximal effect; nearly all actives have a fitted effect of over 55% in size
#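 Cell growth measured by CellTiter-Glo luminescence after a minimum 48 h, 37 C compound exposure with 20 nM CPT in Tdp1-knockout DT40 cells stably expressing hTDP1, seeded 400/well; qHTS titration format.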
# TDP1 block: qHTS Assay for Inhibitors of Tyrosyl-DNA Phosphodiesterase (TDP1) | AID 485290, 2010 | hit rate 0.28% among 350,000 | recombinant TDP1, AlphaScreen DNA substrate cleavage | Tyrosyl-DNA phosphodiesterase 1 (Homo sapiens), Q9NUW8 | Potency, µM (top dose mostly 130 µM), for the others: at the highest dose activity change, negative = inhibition, actives largely listed as inhibitors; note: potency is the fitted concentration of half-maximal effect; nearly all actives have a fitted effect of over 40% in size
# Target sequence (Q9NUW8 whole entry, looked up): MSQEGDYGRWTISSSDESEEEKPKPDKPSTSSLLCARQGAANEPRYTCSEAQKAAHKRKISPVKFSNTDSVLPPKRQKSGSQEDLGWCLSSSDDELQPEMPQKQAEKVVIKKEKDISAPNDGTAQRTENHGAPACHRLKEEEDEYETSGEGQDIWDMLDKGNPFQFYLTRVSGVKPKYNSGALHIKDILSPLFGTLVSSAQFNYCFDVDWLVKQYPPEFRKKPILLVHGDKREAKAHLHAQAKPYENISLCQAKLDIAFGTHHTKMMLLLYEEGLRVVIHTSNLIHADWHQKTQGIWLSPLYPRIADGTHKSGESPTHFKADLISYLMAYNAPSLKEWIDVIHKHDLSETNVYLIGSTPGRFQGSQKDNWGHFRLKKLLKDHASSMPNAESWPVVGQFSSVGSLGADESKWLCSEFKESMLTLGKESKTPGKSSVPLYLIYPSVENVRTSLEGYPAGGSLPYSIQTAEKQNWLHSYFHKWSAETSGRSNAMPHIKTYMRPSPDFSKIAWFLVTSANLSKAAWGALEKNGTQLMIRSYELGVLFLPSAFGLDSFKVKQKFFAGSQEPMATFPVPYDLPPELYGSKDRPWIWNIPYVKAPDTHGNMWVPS
#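 E. coli-derived human Tdp1, 1 nM final. Cpd preinc 15 min RT; substrate 15 nM final, 5 min RT; AS bead mix 10 ug/ml final, 10 min RT. Signal loss = tyrosine-FITC cleavage. No-enzyme wells = max signal.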
# ELG1 DNA repair: qHTS screen for small molecules that inhibit ELG1-dependent DNA repair in human embryonic kidney (HEK293T) cells expressing luciferase-tagged ELG1. HEK293T ELG1-luciferase reporter, luminescence, 16 h; DNA damage induced by 5-fluorouridine. Potency, µM (doses to about 46.1 µM), inactives show top-dose activity change, negative = inhibition, most hits filed as inhibitors. hit rate 2.3% among 330,000. AID 504467, 2011; note: potency is the fitted concentration of half-maximal effect; nearly all actives have a fitted effect of over 55% in size
#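 Step one: seed 2,000 cells per well. Step two: pin-transfer compound or DMSO alongside 5-fluorouridine. Step three: incubate 16 hr, 37 °C, 5% CO2. Step four: add ONE-Glo, wait 30 min, read luminescence.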
# An asterisk follows results filed as active; ? = inconclusive; . = no result given; ! = not active in a repeat; [ ] = dose if it differs, or a comment. Most compounds without a hit are left out; they make up all but 19% or so of the library. Unless noted, calls come from the whole dose curve; as a rule, active = well fitted curve in the direction sought with a large enough effect; inconclusive = small, poorly fitted or top-dose-only effect, or another doubt; inactive = no such curve, though single readings can be large; an effect the other way counts as inactive or inconclusive. % is set by controls: 0 for no effect and ±100 for the full control effect.
SMILES,Giardia killer,TDP1 cell noCPT,IL1B secr inh,DT40 TDP1 CPT,TDP1 block,ELG1 DNA repair
CNC(=O)/C(=C\c1cccc(Oc2ccccc2)c1)NC(=O)c1ccccc1,-4,-23%,?,3%,0%,-2%
CCN1CCN(c2nc3c(c(=O)[nH]c(=O)n3C)n2CCCc2ccccc2)CC1,-2,-13%,1,-1%,0%,-12%
O=C(c1cccc(F)c1)N1CCC2(CC1)CCN(c1ccncc1)CC2,.,18µM*,.,7.3µM*,.,.
S=C(Nc1ccc(Cc2ccncc2)cc1)Nc1cccc(Cl)c1,25,-22%,-9,-3%,3%,-3%
Cc1sc(N)nc1-c1cccc([N+](=O)[O-])c1,-23,1%,.,4%,.,.
CCc1ccc(S(=O)(=O)c2nnn3c2nc(NCCC(C)C)c2cc(Cl)ccc23)cc1,.,21µM*,.,?,1%,.
CCOc1ccc(Cl)cc1S(=O)(=O)n1cnc2ccccc21,-4,4.5µM*,16,6.3µM*,7%,-17%
CCCCCN(C(=O)CCC(=O)OCc1ccc(C(C)C)cc1)c1c(N)n(CCCC)c(=O)[nH]c1=O,6,16µM*,-15,23µM*,-6%,16%
Cc1ccc(SCc2nc(-c3ccc(C(=O)NCC(C)c4ccccc4)cc3)oc2C)cc1 (stereo not given),.,6.5µM*,.,8.2µM*,3%,.
COc1ccc(NC(=O)CCNS(=O)(=O)c2ccc(Cl)c([N+](=O)[O-])c2)cc1S(N)(=O)=O,0,-12%,12,0%,2%[0.0935 µM],0%
[N-]=[N+]=NC[C@H](Cc1ccccc1)N1CC[C@@H](NC(=O)OCc2ccccc2)CCC1=O,-7,16µM*,18,?,.,?
COc1ccccc1NC(=O)C1CC(C(C)C)OC1=O (stereo not given),-6,2%,18,11%,.,.
COC(=O)c1ccc(Nc2c([N+](=O)[O-])c(=O)oc3ccccc23)cc1,-6,?,-78*,0%,10%,?
Clc1nc(NCCc2ccccc2)c2cn[nH]c2n1,13,-24%,?,-26%,.,.
CC(C)Cc1ccc(CN2CCCC(NC(=O)c3cnc4ccccn4c3=O)C2)cc1 (stereo not given),2,23µM*,20,23µM*,.,.
Cc1ccc2cccc(O)c2n1,.,7.1µM*,.,7.1µM*,.,.
Cc1ccc(C2CC(c3cccs3)=NN2C(=O)CCl)cc1 (stereo not given),-4,2.9µM*,-106*,2.6µM*,.,?
CCCSc1nnc2n(C)c(=O)c3c4c(sc3n12)CCC4,18,?,1,?,6%,-3%
COc1ccc(CCN(C)CC(O)c2ccccc2)cc1OC (stereo not given),-2,-17%,-16,-1%,-5%,-12%
C[C@@H]1CCc2cc(F)cc3c(=O)c(C(=O)O)cn1c23,.,.,.,.,12%[21 µM],.
CC(C)(C)Nc1oc(-c2ccccc2)nc1-c1ccccc1F,.,.,.,.,8%,.
O=C(CCN1CCN(CCO)CC1)Nc1cccc(Br)c1,-17,-20%,-11,2%,0%,0%
Cc1ccc2c(c1)CN(CCC(=O)NCc1cc(C)n(C)n1)CC(C)O2 (stereo not given),.,-12%,.,24%[9.04 µM],.,.
COc1ccc(OC)c(NC(=O)CSC2=Nc3ccccc3C3=NC(CC(=O)NCc4ccc5c(c4)OCO5)C(=O)N23)c1 (stereo not given),.,23µM*,.,?,-1%,.
CC(C)c1[nH]nc2c1C(C1C=CCCC1)C(C#N)=C(N)O2 (stereo not given),22,13µM*,-88*,16µM*,9%,13%
SMILES,Giardia killer,TDP1 cell noCPT,IL1B secr inh,DT40 TDP1 CPT,TDP1 block,ELG1 DNA repair
CN(Cc1ccccc1)Cc1c[nH]c2ccccc12,4,21µM*,?,5.8µM*,2%,-5%
CCOC(=O)c1c(NC(=O)CC2SC(N)=NC2=O)sc2c1CCCC2 (stereo not given),2,-20%,?,?,4%,-2%
O=C(Nc1ccc(F)c(F)c1)c1oc2ccccc2c1NC(=O)C1CCCO1 (stereo not given),-2,5.2µM*,27,?,2%,-7%
Cc1cccc(NC(=O)C2CCC(CNS(=O)(=O)c3ccc4c(c3)CCCC(=O)N4)CC2)c1C (stereo not given),.,-26%,.,?,-5%,.
Cc1cc(-c2ccc(S(=O)(=O)N3CCN(C)CC3)s2)on1,33,10%,3,-11%,2%,-1%
C=CCN(C(=O)c1csnn1)C(C(=O)NC1CCCCC1)c1ccc(F)cc1 (stereo not given),-4,-3%,12,-1%,8%,0%
CC1C(=O)N(Cc2cn(CCC3OCCCO3)nn2)CCS(=O)(=O)N1Cc1ccc(-c2ccncc2)cc1 (stereo not given),.,9.2µM*,-6,-25%,.,.
Cc1ccc(NC(=O)Nc2ccc3c(c2)N(C)C(=O)c2ccccc2S3)c(C)c1,.,?,.,?,6%,.
O=C(O)CCc1ccc(-c2cccs2)o1,10,-2%,0,?,16µM*,?
O=C(Nc1ccccc1Cl)C1CCCN(c2ncnc3c2nc2n3CCCCC2)C1 (stereo not given),22,15µM*,-63*,?,1%,?
Cc1ccnc(NS(=O)(=O)c2ccc(NC(=O)c3ccc4c(c3)OCCO4)cc2)n1,?,-19%,0,-9%,4%,4%
CCS(=O)(=O)c1ccc(OC)c(N=Nc2ccc(O)c3ncccc23)c1,0,?,40,?,12%,?
Cc1c(NC(=O)/C(C#N)=C/c2ccc(-c3ccc(Cl)c(Cl)c3)o2)c(=O)n(-c2ccccc2)n1C,-5,13µM*,-52*,18µM*,2%,21µM*
CCC1CN(C(=O)N2CCC(C(=O)NCc3cc(OC)ccc3OC)CC2)c2ccccc2O1 (stereo not given),.,18µM*,.,18µM*,-1%,.
COc1cccc(N2CCN(C(=O)c3oc4ccccc4c3NC(=O)CCc3cc(OC)no3)CC2)c1,24,?,10,-55%,7%,?
C=Cc1ccc(COc2ccc3oc(-c4ccccc4)c(C(=O)OCC)c3c2)cc1,.,-5%,.,-18%,.,.
CCN1C(=O)/C(=C2/Sc3ccc(OC)cc3N2C)SC1=Nc1cccc(O)c1,10,16µM*,-3,5.8µM*,6%,-9%
O=C1C=C(c2ccc(Oc3ccccc3)cc2)C[C@@H](c2ccc(F)cc2)C1,-10,?,?,18µM*,-4%,-10%
